# Compound activity as filed in PubChem.
# DUSP3 inh: inhibitors of human VHR1 phosphatase (DUSP3); 50,000 tested, 0.7% active; inhibition, % at 20 µM; P51452; AID 1992; recombinant VHR phosphatase, colorimetric substrate read-out; in the data active means inhibition above about 60%
# Target sequence (P51452 whole entry, looked up): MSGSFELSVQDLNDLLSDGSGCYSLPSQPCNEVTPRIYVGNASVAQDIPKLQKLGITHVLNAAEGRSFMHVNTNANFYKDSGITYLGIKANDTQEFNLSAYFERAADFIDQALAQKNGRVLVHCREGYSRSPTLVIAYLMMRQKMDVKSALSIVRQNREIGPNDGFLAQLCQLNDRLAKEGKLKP
# * = called active by the depositor. Shown is part of a subset that was picked to be rich in hits.
SMILES,DUSP3 inh
CCCOC(=O)c1c(N)sc2c1CCC2,8
CCC1CCc2c(sc(N)c2C#N)C1 (stereo not given),-16
O=C1NC(=S)N(c2ccc(Br)cc2)C(=O)/C1=C\c1ccc(-c2ccc([N+](=O)[O-])cc2)o1,14
O=C1CC(N2CCN(c3ccccc3Cl)CC2)C(=O)N1c1cccc(Br)c1 (stereo not given),-5
CN(C)c1cccc(C(=O)Nc2ccc(Br)cc2F)c1,-9
Clc1ccc(CSc2nnnn2-c2ccccc2)cc1,-10
Cc1cccc(N=C2NC(=O)/C(=C\c3cccs3)S2)c1C,3
C(/C=C/c1ccco1)=N/N1CCN(c2ccccc2)CC1,41
COc1cc(/C=N/NS(=O)(=O)c2ccc(C(C)(C)C)cc2)cc(OC)c1OC,4
Cc1ccc(/C=C(\C#N)c2nc(-c3ccc(C)c(C)c3)cs2)o1,60
CCCOc1ccc(C(=O)Nc2ccccc2C(=O)O)cc1,-2
CCc1ccc(NC2=C(Cl)C(=O)N(c3ccc(Br)cc3)C2=O)cc1,-11
Cc1ccc(C(=O)Nc2sc3c(c2C(=O)N2CCC(C)CC2)CCCC3)cc1,87*
O=C1NC(=S)NC(=O)C1=Cc1ccc(-c2ccc(C(=O)O)cc2)o1,89*
COc1ccc(N(CC(=O)Nc2ccc(Br)cc2)S(=O)(=O)c2ccc(OC)c(OC)c2)cc1,-3
CCCCOc1ccc2ccc(=O)oc2c1,-9
CCn1c2ccccc2c2nnc(N/N=C/c3ccccc3O)nc21,-4
CCOc1ccc(C(=O)Nc2ccc(C(C)C)cc2)cc1,-5
Cc1ccc(-c2ccc(/C=N/N3C(=O)C4C(C3=O)C3C=CC4C34CC4)o2)c([N+](=O)[O-])c1 (stereo not given),-16
O=C(O)c1cccc2c1NC(c1ccc(Cl)cc1)C1CC=CC21 (stereo not given),86*
CCOC(=O)c1c(NC(=O)c2ccc(Cl)c(Cl)c2)sc(C(=O)Nc2ccccc2F)c1C,-12
CCOC(=O)c1sc(N/N=C/c2ccccc2O)nc1C,-7
CC(C)Oc1ccccc1C1CC(=O)Nc2c1cc(Br)c1ccccc21 (stereo not given),108*
O=C(NCCCN1CCOCC1)c1ccc(F)cc1,-54
O=C(Nc1ccc(N2CCCCC2)c(Cl)c1)c1cccc2ccccc12,24
SMILES,DUSP3 inh
COc1ccc(S(=O)(=O)N(CC(=O)Nc2ccc(C)c(Cl)c2)Cc2ccccc2)cc1,-38
CC(C)(C)c1ccc(OCCOc2ccc(/C=N/n3cnnc3)cc2)cc1,3
COc1ccc2c(c1)CC/C2=N/OC(=O)c1ccc(OC)c(OC)c1,4
CCN1C(=O)/C(=C/c2ccoc2)C(=O)NC1=S,93*
COC(=O)c1c(NC(=O)c2cccc(Cl)c2)sc(C)c1C,-4
O=C1/C(=C\c2ccc(-c3cccc(Cl)c3)o2)SC(=S)N1CCS(=O)(=O)O,91*
COc1ccc(-c2cc(-c3ccc(C)cc3)nc(N3CCCC3)n2)cc1,-12
CC(/C=C/c1ccc(I)cc1)=C\C(=O)O,5
Cc1cc(C)nc(NC(=O)CC(c2ccccc2)c2ccccc2)c1,-13
O=C1NN(c2ccc(Cl)c(Cl)c2)C(=O)/C1=C/c1ccc(Cl)c([N+](=O)[O-])c1,83*
O=C(O)C1Nc2c(Cl)cc(Cl)cc2C2C=CCC12 (stereo not given),97*
Cc1ccc(-c2nc3ccccc3c(=O)n2-c2cccnc2)cc1,13
CC1=C(C(=O)OCCc2ccccc2)C(c2ccccc2Cl)CC(=O)N1 (stereo not given),-8
COc1ccc(N2C(=O)c3cccc4c([N+](=O)[O-])ccc(c34)C2=O)cc1,-2
CCOC(=O)c1c(NC(=O)C2C3CCC(O3)C2C(=O)O)sc2c1CCC(CC)C2 (stereo not given),0
CCOC(=O)c1c(-c2ccc(-c3ccccc3)cc2)csc1N,5
COc1ccc(OC)c(/C=N\Nc2cc(C)c3ccccc3n2)c1,-13
COc1ccc(C(=O)Nc2ccc(OC(F)(F)F)cc2)cc1Cl,-6
O=C(O)C(Cc1ccccc1)N1C(=O)/C(=C/C=C/c2ccccc2)SC1=S (stereo not given),92*
O=C1NC(=O)N(c2ccc(Cl)cc2)C(=O)/C1=C/c1ccc(Br)o1,14
CCCN(CCC)CN1C(=O)S/C(=C/c2ccc(SC)cc2)C1=O,9
COC(=O)c1ccc(COc2cc3oc(=O)c4c(c3cc2Cl)CCC4)cc1,1
Cn1cccc1/C=C1/C(=O)NC(=S)N(c2cccc(Cl)c2)C1=O,75*
N#CC(C#N)=CNc1ccc([N+](=O)[O-])cc1,-13
COc1ccccc1-n1cnc2cc(NC(C)=O)ccc21,-6
COc1cccc(NC(=O)C2C3CCC4C(CCC32)C4(Cl)Cl)c1 (stereo not given),2
Cc1ccc(OCC(=O)Nc2nc3ccccc3s2)cc1,4
S=C(S)N(CCN(Cc1cccs1)C(=S)S)Cc1cccs1,98*
O=C(COc1ccccc1Cl)Nc1nc(-c2ccccc2)cs1,-8
O=C1NC(=S)N(c2cccc(Cl)c2)C(=O)/C1=C\c1ccc(N2CCCC2)cc1,53
